High-throughput results (PubChem BioAssay)
Compounds with a hit are over-represented: about 9% of the library has one in this group of screens.
HP1b binding inh: inhibitors of HP1-beta chromodomain binding to methylated histone tails; 0.56% of 390,000 active; Potency, µM (highest dose often 114 µM), inactives show at the highest dose activity change, negative = inhibition, hits mostly inhibitors; AlphaScreen HP1-beta / biotin-H3K9me3 peptide binding; AID 540317; note: nearly all actives have a fitted effect of over 70% in size
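HP1-beta protein (50 nM final) preincubated 30 min at room temperature with biotinylated H3(1-18)K9me3 peptide (50 nM) in PBS pH 7.4, 0.01% Tween-20, then compound added for 30 min. AlphaScreen streptavidin donor/nickel chelate acceptor beads (10 ug/mL final), 30 min dark, luminescence read.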
PLK1 PBD inh: blocks phosphopeptide binding to human PLK1 polo-box domain; P53350; Plk1 PBD binding of FITC phosphopeptide, fluorescence polarization; Potency, µM, inactives show max response, negative = inhibition, most hits filed as inhibitors; 2.8% of 360,000 active; note: series mostly up to about 57 µM; % is set by controls: 0 for no effect and ±100 for the full control effect; nearly all actives have a fitted effect of over 65% in size
G9a block: inhibitors of human histone lysine methyltransferase G9a; Q96KQ7; G9a H3K9 monomethylation, AlphaScreen, 2 h; Potency, µM (top dose mostly 102 µM), for the others: at the highest dose activity, negative = inhibition, usual class: inhibitors; 8.8% of 350,000 active; note: % is set by controls: 0 for no effect and ±100 for the full control effect; nearly all actives have a fitted effect of over 75% in size
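Chemiluminescent proximity detection of H3K9 monomethylation, read after 10 min bead incubation in the dark. Reaction: 20 nM G9a, 500 nM biotin-H3K9 peptide, 20 uM SAM cofactor, 2 h, room temperature, following 15 min enzyme-compound preincubation.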
JMJD2A Tudor: JMJD2A Tudor domain (human) inhibition; AlphaScreen JMJD2A-Tudor / H3K4me3 peptide binding; Potency, µM (series often up to 114 µM), without a hit: top-dose activity change, negative = inhibition, usual class: inhibitors; 4.4% of 390,000 active; AID 504339; note: % is set by controls: 0 for no effect and ±100 for the full control effect; nearly all actives have a fitted effect of over 50% in size
12-LOX inh: ALOX12 (human) lipoxygenase inhibition | purified 12hLO, xylenol orange hydroperoxide absorbance | Potency, µM (highest dose often 108 µM), inactives show at the highest dose activity change, negative = inhibition, hits mostly inhibitors | 1.1% of 580,000 active | AID 1671190; note: % is set by controls: 0 for no effect and ±100 for the full control effect
Target sequence (P18054 whole entry, looked up): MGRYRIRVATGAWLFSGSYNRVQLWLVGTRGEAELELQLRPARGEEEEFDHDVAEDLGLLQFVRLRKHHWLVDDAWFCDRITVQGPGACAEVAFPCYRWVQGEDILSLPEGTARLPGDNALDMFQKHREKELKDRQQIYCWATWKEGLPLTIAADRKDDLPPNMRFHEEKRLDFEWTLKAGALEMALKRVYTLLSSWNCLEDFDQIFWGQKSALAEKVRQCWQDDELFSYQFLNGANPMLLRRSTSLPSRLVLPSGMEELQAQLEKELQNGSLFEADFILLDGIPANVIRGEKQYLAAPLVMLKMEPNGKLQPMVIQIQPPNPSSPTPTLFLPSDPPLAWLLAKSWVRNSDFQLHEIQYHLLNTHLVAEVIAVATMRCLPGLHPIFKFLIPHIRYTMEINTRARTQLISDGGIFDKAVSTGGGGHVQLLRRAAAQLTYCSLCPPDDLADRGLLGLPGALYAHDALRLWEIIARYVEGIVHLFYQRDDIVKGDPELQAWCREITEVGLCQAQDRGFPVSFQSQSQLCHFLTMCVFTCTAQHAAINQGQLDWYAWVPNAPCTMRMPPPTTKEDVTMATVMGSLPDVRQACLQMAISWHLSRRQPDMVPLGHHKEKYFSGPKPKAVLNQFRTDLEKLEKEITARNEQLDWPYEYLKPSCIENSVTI
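Purified human 12hLO at 150 nM in 25 mM Hepes, 0.01% Triton X-100, pH 7.0, preincubated 15 min at room temperature with compound. Reaction started with 40 uM arachidonic acid, 30 min at room temperature. Hydroperoxide measured by Fe-xylenol orange, 573/405 nm absorbance ratio.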
BAZ2B inh: BAZ2B (human) inhibition. AlphaScreen BAZ2B-H3K14Ac peptide displacement. Potency, µM (highest dose often 114 µM), for the others: top-dose activity change, negative = inhibition, usual class: inhibitors. 4.4% of 360,000 active; note: % is set by controls: 0 for no effect and ±100 for the full control effect; nearly all actives have a fitted effect of over 60% in size
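Complex of BAZ2B and biotin-H3K14Ac (50 nM apiece) forms over 30 min at RT, then faces library compounds up to 110 uM for another 30 min; AlphaScreen beads added, 20 min dark incubation, luminescence read.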
The depositor's hits bear a star; ? = inconclusive; · = no result shown; [ ] = another dose, or the depositor's remark. Calls come from the whole dose curve; as a rule, active = well fitted curve in the direction sought with a large enough effect; inconclusive = small, poorly fitted or top-dose-only effect, or another doubt; inactive = no such curve, though single readings can be large; an effect the other way counts as inactive or inconclusive. Potency is the fitted concentration of half-maximal effect.

SMILES	HP1b binding inh	PLK1 PBD inh	G9a block	JMJD2A Tudor	12-LOX inh	BAZ2B inh
CC(=O)N1CCC(N2CCC3(CC2)CN(C2CCC2)CC3CO)CC1 (stereo unspecified)	·	·	·	·	93%	·
CC(C)(C)N(C(=O)Cn1nnc(-c2ccc(F)cc2)n1)C(C(=O)NC1CCCC1)c1ccncc1 (stereo unspecified)	19%	-14%	7.1µM*	-28%	-14%	4%
CC(C)N1CCC(N2CCN(C/C=C/c3ccc(F)cc3)CC2CCO)CC1 (stereo unspecified)	13%	3%	-20%	-2%	-2%	-3%
Cc1cccc(Nc2nc(-c3ccc(O)cc3O)cs2)n1	-2%	-6%	50µM*	?	25µM*	?
COc1cc2c(cc1OC)CN(C(=O)c1cc(Cl)nc(Cl)c1)CC2	8%	-6%	12%	-15%	?	-9%
NC(=S)N=Nc1c(O)n(Cc2ccccc2)c2ccccc12	18%	-6%	20%[59 µM]	-21%	15%	?
CCOc1ccc(-n2ccnc2SCC(=O)Nc2nc3ccc(C)cc3s2)cc1	21%[57 µM]	·	0%[59 µM]	-25%	4%	-22%
COc1ccc(N2CC(O)=C(c3nc(-c4ccc(F)cc4)cs3)C2=N)cc1OC	-6%	-1%	17%	-32%	-3%	-24%
O=C(Cc1csc(NC(=O)Nc2ccc(Cl)cc2)n1)NCc1ccccn1	19%	-5%	45µM*	-21%	?	-8%
Cc1nc(N)sc1-c1csc(Nc2cccc(O)c2)n1	?	?	45µM*	?	?	56µM*
COC1CCN(Cc2ccc(C)cc2)CC1	·	·	·	·	-8%	·
O=C(Nc1nnc(-c2cccs2)o1)C1CC1	27%	-7%	50µM*	50µM*	1%[57.4 µM]	?
CC(C)(C)NC(=O)C(c1ccncc1)N(Cc1cccs1)C(=O)Cn1nnc(-c2ccc(F)cc2)n1 (stereo unspecified)	43%	-11%	4%[59 µM]	-23%	0%	3%
CC(=O)c1ccc(N2CCN(C(=O)c3nn(C)c4c3CS(=O)(=O)c3ccccc3-4)CC2)cc1	-4%	27µM*	0%	?	81%	-26%
O=C(NC(=S)NCc1ccccc1Cl)c1cccs1	3%	9%	·	-21%	16µM*	·
Cc1nn(C)c2c1c(-c1ccccc1)cc(=O)n2Cc1ccccc1F	134%	·	57%[59 µM]	48%	-16%	36%
Cc1ccc(NC(=O)Cn2nnnc2-c2ccccc2N)cc1	2%	·	2%[59 µM]	-27%	-24%	-4%
COc1cc(NS(=O)(=O)c2cc(-c3cnc(C4CC4)o3)ccc2C)cc(OC)c1	·	·	·	·	1%	·
COc1cc(OC)cc(-c2nc(-c3cccc(C)c3)no2)c1	95%	·	79%[59 µM]	69%	-24%	75%
O=C(Nc1ccc2[nH]ccc2c1)c1ccccc1	-1%	-2%	?	-24%	?	-20%
CC(C)(C)c1ccc(-c2n[nH]c(=S)n2/N=C/c2ccncc2)cc1	7%	-9%	2.5µM*	?	?	-9%
CSc1ccc(CN(C)CCc2ccccn2)cc1	?	-20%	·	25µM*	-16%	32µM*
O=C(O)c1ccccc1-c1ccc(/C=C/c2cc(C(F)(F)F)[nH]c(=O)n2)o1	7%	14%	40µM*	-26%	?	?
C[C@H](C(=O)N[C@H](CO)c1ccccc1)N1Cc2ccc(N3CCOCC3)nc2C1=O	·	·	·	·	-1%	·
CCOC(=O)c1ccc(N2C(=O)c3n[nH]c(-c4ccco4)c3C2c2cccc(F)c2)cc1 (stereo unspecified)	-13%	·	?	?	-20%	·
SMILES	HP1b binding inh	PLK1 PBD inh	G9a block	JMJD2A Tudor	12-LOX inh	BAZ2B inh
C[C@H](NC(=O)c1nc[nH]c1C(=O)NCCCCCN)C(=O)OCc1ccccc1	26%	-2%	-10%[2.33 µM]	45µM*	4%	50µM*
O=C1CC(c2cc(-c3ccccc3)no2)C1	58%	-20%	·	-4%	2%	3%
CCN(CC)c1ccc(NC(=O)CC2Oc3ccccc3NC2=O)c(C)c1 (stereo unspecified)	33%	-23%	10µM*	-11%	-26%	10%
CN(Cc1ccccc1)c1oc(COc2ccccc2F)nc1C#N	-23%	?	28µM*	?	334%	28µM*
O=C(Nc1cccc(C(F)(F)F)c1)c1cccc(NS(=O)(=O)c2ccc(O)c(C(=O)O)c2)c1	-1%	-28%	?	56µM*	-21%	-18%
FC(F)Sc1ccc(NC(=S)NC2CCCC2)cc1	25%	-11%	31%	-14%	?	-1%
COc1ccc(CCNC(=O)Cn2cccc2-c2nc(-c3ccc4c(c3)OCO4)no2)cc1OC	·	·	·	·	23%	·
O=C1c2ccccc2C(=O)c2c([N+](=O)[O-])ccc(O)c21	-11%	-12%	-25%[59 µM]	?	9%	?
Nc1nonc1-n1nnc(C(=O)N/N=C/c2cc(Br)ccc2O)c1CNc1ccccc1	-5%[57 µM]	-2%	13%	-33%	-19%	-20%
S=c1nc2[nH]c3ccccc3c2n[nH]1	-6%	3.8µM*	·	-21%	-12%	·
COc1ccccc1/C=C/CN1CCCC(CO)(CCc2ccccc2)C1 (stereo unspecified)	27%	-3%	-11%[0.501 µM]	-14%	0%	-10%
Cc1ccnc(NC(c2ccccc2)c2ccc3cccnc3c2O)c1 (stereo unspecified)	-21%[57 µM]	?	·	14µM*	?	·
CC(=O)Oc1cccc(N2C(=O)C3C4C=CC(C4=C(C)C)C3C2=O)c1 (stereo unspecified)	?	17µM*	-40%[2.33 µM]	?	0%	-5%
O=C(CC1CCOCC1)Nc1ccc(OC(F)(F)F)cc1	·	·	·	·	10%	·
Clc1ccc(-c2nc(NCCCN3CCOCC3)c3ccccc3n2)cc1	14%	-10%	·	-19%	-84%	-20%
COc1ccc(C(C)=O)cc1CC(=O)N(Cc1ccccc1)c1ccccc1	-16%	30µM*	2%[59 µM]	?	16%	-3%
COc1ccc(-c2nc3ccc(NC(C)=O)cc3c(=O)n2Cc2ccccc2)cc1COc1ccc(NC(C)=O)cc1	19%	·	·	?	·	·
COc1ccc(-n2c(COc3cccc(C)c3)nnc2SCC(=O)O)cc1	32%	1%	-4%	-16%	0%	2%
Cc1ccc(C)c(CN2C(=O)c3ccccc3Sc3ccc(C(=O)NCCCOC(C)C)cc32)c1	-4%	·	-7%[59 µM]	-12%	-12%	-1%
CCOC(=O)N1CCc2c(sc(NC(=O)c3ccc(Cl)s3)c2C(N)=O)C1	·	·	28µM*	·	·	-31%
Cc1ccc2c(CC(=O)N(Cc3ccc(N(C)C)cc3)Cc3ccco3)coc2c1C	?	·	8.9µM*	13µM*	0%	8.9µM*
S=C(Nc1ccc(Oc2ccccc2)cc1)NC1CCCCCC1	-10%	-20%	45µM*	-12%	28µM*	-1%
Cc1nc(-c2ccc3c(c2)OCCO3)cs1	8%	30µM*	32µM*	-11%	-21%	-16%
